# Algae TAG accum: inducers of TAG accumulation in Chlamydomonas, primary screen, qHTS, Chlamydomonas reinhardtii; Nile Red fluorescence, 72 h; calls only at 10 µM (by protocol); actives 0.84% (n = 44,000); AID 1159537, 2015; call rule not given here;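 further: hits raise Nile Red signal meaning more stored TAG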
# Numbers without * were called inactive; i = inactive; + = active, no number. The entries come from a sample that favours hits as a whole.
SMILES,Algae TAG accum
c1ccc(N2CCN(Cc3ccsc3)CC2)nc1,i
COCCNc1ncnc2scc(-c3ccccc3)c12,i
C=CCc1ccccc1OCC(O)CN(C)C1CCCCC1 (stereo not given),+
Cn1c(NCc2cc(Cl)ccc2O)nc2ccccc21,i
CC(=O)Nc1ccc(Nc2nc(-c3c(C)nc4sccn34)cs2)cc1,i
Cc1c(NS(=O)(=O)c2cccs2)c(=O)n(-c2ccccc2)n1C,i
COc1cccc(N2C(=O)CC(N3CCN(c4ccccc4)CC3)C2=O)c1 (stereo not given),i
C=CCc1cc(C)ccc1OCCCCN1CCOCC1,i
COc1ccc(CN2CCN(Cc3cccc([N+](=O)[O-])c3)CC2)cc1,i
C=CCc1cccc(OC)c1OCCCN1CCN(C)CC1,i
Cc1ccccc1OCC(=O)Nc1ccc(Br)c2cccnc12,i
CCN(Cc1ccccc1)C(=O)C1CCN(Cc2ccccc2F)CC1,+
O=C1C2CCCC3C4CCCCC4C(NN1CCN1CCCCC1)C23 (stereo not given),i
O=[N+]([O-])c1ccc(CNC2CCCC2)cc1,+
COc1ccc(/C=C(/NC(=O)c2ccc(Br)o2)C(=O)NN)cc1,i
Cc1ccc(NC(=O)c2ccc(N3CCOCC3)c([N+](=O)[O-])c2)cc1Cl,i
Cc1cc(-c2ccc(NC(=O)c3ccco3)c(C)c2)ccc1NC(=O)c1ccco1,i
OC1CCCN(Cc2ccc3c(c2)Cc2ccccc2-3)C1 (stereo not given),i
O=S(=O)(Cc1ccccc1)N1CCN(S(=O)(=O)c2ccccc2)CC1,i
O=c1c2ccccc2nc(/C=C/c2ccc3c(c2)OCO3)n1-c1cccc([N+](=O)[O-])c1,i
O=C(Nc1ccc([N+](=O)[O-])cc1)c1c(F)c(F)c(F)c(F)c1F,+
Cc1cc(Br)ccc1OCCN1CCN(C)CC1,i
O=C(O)CC(=O)NC12CC3CC(CC(C3)C1)C2,i
COc1ccc(-c2nnc(NC(=O)Nc3ccc(Cl)cc3)s2)cc1OC,i
O=C(Nc1c(C(=O)N2CCCCCC2)cnn1-c1ccccc1Cl)c1ccccc1Cl,i
SMILES,Algae TAG accum
Cc1nc(C)c(Cc2ccccc2)c(=O)[nH]1,i
O=S(=O)(c1ccc(F)cc1)n1cccc1,+
CCc1nnc(NC(=O)c2cc(OC)c(OC)c(OC)c2)s1,i
CC(C)(Oc1ccc(Cl)cc1)C(=O)Nc1ccccc1Br,i
COc1ccc(CC(=O)Nc2cccc(C)c2)cc1,i
O=C(Nc1ccccc1C(=O)NCc1ccccc1)c1ccccc1F,i
Cc1ccc(Cn2cnc3c(cnn3-c3ccccc3)c2=O)c(C)c1,+
COc1ccc([N+](=O)[O-])cc1NC(=O)c1ccc2c(c1)C(=O)N(C(C)(C)C)C2=O,i
CN1CCC(N(C)Cc2cccs2)CC1,i
Cc1cc(C)c(C)c(OCCCCN2CCOCC2)c1,+
CN1CCC(N(C)Cc2cc(Cl)ccc2O)CC1,+
O=C(O)Cc1ccc(NC(=O)Cc2cccs2)cc1,i
Cc1ccc(OCCCCn2ccnc2)c(Br)c1,i
Cc1cc(C(C)(C)C)ccc1OCCN1CCOCC1,i
CC(C)c1ccc(NS(=O)(=O)c2cccs2)cc1,i
Cc1cccc(C(=O)Nc2cccc(NC(=O)c3cccc(C)c3)c2C)c1,i
O=Cc1ccc(-c2cc3[nH]c(=O)[nH]c3cc2[N+](=O)[O-])o1,i
Cc1cc(C)c(S(=O)(=O)N2CCN(C)CC2)cc1Br,+
N#C/C(=C\c1ccc([N+](=O)[O-])cc1)c1nc(-c2ccc(F)cc2)cs1,i
CN1CCN(CCCOc2ccc(OCc3ccccc3)cc2)CC1,i
O=C(Nc1cc(Cl)ccc1Cl)c1cc(I)ccc1Cl,i
CN(C)C1=C(Nc2cccc(Cl)c2)C(=O)c2ccccc2C1=O,i
COc1ccc(Nc2nc(N)nc(CN(C)C3CCCCC3)n2)cc1,i
CCC(=O)c1ccc(Oc2ncnc3sc(C)c(C)c23)cc1,i
C1=CC2CC1CC2CN1CCN(Cc2ccccn2)CC1 (stereo not given),i
SMILES,Algae TAG accum
O=C1c2ccccc2C2CN(Cc3ccccc3)CCC12 (stereo not given),i
O=C(CN1CCOCC1)NC12CC3CC(CC(C3)C1)C2,i
Cc1cccc(NC(=O)C2CCN(C(=O)c3ccc(F)cc3)CC2)c1C,i
Fc1ccccc1N1CCN(CC2CCCCC2)CC1,+
Cc1ccc(C(=O)Nc2sc3c(c2C(N)=O)CCC(C)C3)o1 (stereo not given),i
c1coc(CN2CCN(C3CC4CCC3C4)CC2)c1 (stereo not given),i
COc1ccc(C(=O)c2ccc(N3CCN(C)CC3)c([N+](=O)[O-])c2)cc1,+
Nc1ccc(C(=O)Nc2ccc(Cl)cc2Cl)cc1,+
O=C(c1ccc(F)cc1)N1CCCCCC1,i
Cc1ccccc1OCCCCN1CCCCC1,i
O=C(Nc1ncc(Cc2ccc(F)cc2)s1)C1CCCO1 (stereo not given),i
Cc1ccc(S(=O)(=O)c2cc3c(=O)n4cc(C)ccc4nc3n(Cc3ccccc3)c2=N)cc1,i
Cc1ccc(-c2csc(/C(C#N)=C/Nc3ccc([N+](=O)[O-])cc3)n2)cc1,i
CC(C)(C)c1ccc(OCC(O)CN2CCN(CCO)CC2)cc1 (stereo not given),+
Cc1cc(C(C)(C)C)ccc1OCCOCCN1CCN(C)CC1,+
Cc1ccc(NC(=O)c2ccccc2[N+](=O)[O-])cc1F,i
O=C(O)CCSCC(=O)c1ccc(NS(=O)(=O)c2ccccc2)cc1,+
O=C(Nc1ccccc1C(=O)NCc1ccccc1)c1ccc([N+](=O)[O-])cc1,+
COc1cc(Cl)c(S(=O)(=O)NCCCN2CCOCC2)cc1Cl,+
CCOc1ccccc1C(=O)Nc1ccc(F)c(Cl)c1,i
Cc1ccc(C(=O)N2CCC(C(=O)O)CC2)cc1,i
COc1ccccc1Cn1c(C(C)O)nc2ccccc21 (stereo not given),+
CN(C)c1ccc([N+](=O)[O-])cc1/C=C(\C#N)c1nn(-c2ccccc2)c(N)c1C#N,i
Brc1ccc(OCCCn2ccnc2)cc1,i
COc1ccccc1CNC(=O)Cc1cccs1,i
SMILES,Algae TAG accum
COc1cc(NC(=O)c2ccc(OC(C)C)cc2)c(OC)cc1Cl,i
CN(C)CCCN1C(=O)C(=O)C(=C(O)c2ccc(F)cc2)C1c1ccc(Cl)cc1 (stereo not given),i
CCCC1CCc2c(sc(NC(=O)c3ccc(Cl)cc3[N+](=O)[O-])c2C(N)=O)C1 (stereo not given),i
COc1cc(NC(=O)c2ccc(Cl)cc2)c(Cl)cc1NC(=O)c1cccc([N+](=O)[O-])c1,i
C=CCn1c(SCc2cc(=O)[nH][nH]2)nc2sc(C)c(C)c2c1=O,i
O=[N+]([O-])c1ccc(C(O)CN2CCc3ccccc32)cc1 (stereo not given),i
NNC(=O)CNc1ccc(Cl)cc1,i
CN1CCC(N(C)Cc2ccc([N+](=O)[O-])cc2)CC1,i
Cc1ccc(NC(=O)CSc2nnc(-c3ccc(Cl)cc3Cl)n2N)c(C)c1,+
Cc1ccccc1-c1nnc(-c2ccncc2)o1,i
COc1ccc(CNCc2ccc(OC)cc2)cc1,i
O=C(CN1CCCCCC1)Nc1cccc2c1OCO2,i
CN1CCN(CCCOc2ccc(C(C)(C)c3ccccc3)cc2)CC1,i
COc1ccc(Cl)cc1NC(N)=Nc1nc(C)cc(C)n1,i
